PolyA inh: polyadenylation inhibitors in yeast reporter cells, primary screen, luminescence, S. cerevisiae; S. cerevisiae SKY197-pL101 polyadenylation reporter, beta-gal luminescence; efflux-impaired pdr1/pdr3 knockout yeast; score 100 = 6 SD above DMSO; activity score, % at 12 µM; hit rate 0.02% among 300,000;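 active = lowest replicate activity score at least 50, where 100 means six control SD above control mean; inconclusive = lowest score under 50 but half or more replicates reach 50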;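 note: yeast exposed to compound for 9 h at 30 °C; higher score means more reporter readthrough which indicates perturbed polyadenylation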
IDE inh: human IDE inhibitors in live cells, primary screen, fluorescence polarization, HEK cells, FAbetaB substrate | Insulin-degrading enzyme (Homo sapiens), P14735 | FAbetaB cleavage | inhibition, % at 5.59 µM | hit rate 0.41% among 320,000;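 active = percent inhibition above the average of all tested compounds plus 3 SD, set per screening campaign, cut at about 16% in these data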;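 note: IDE supplied by intact live HEK cells; FP after avidin binding of uncleaved biotin substrate so inhibition keeps polarization high; 0% = DMSO wells and 100% = 60 µM reference IDE inhibitor Ii1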
ALR inh: inhibitors of human ALR sulfhydryl oxidase, primary screen, biochemical, H2O2 detection, HRP-luminol luminescence, single point | FAD-linked sulfhydryl oxidase ALR (Homo sapiens), P55789 | purified ALR, DTT oxidation | inhibition, % (test concentration not listed) | hit rate 3.8% among 290,000 | AID 485317, 2010;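 active = mean replicate inhibition above about 79%, with every replicate also reaching it, limit read from the data; inconclusive = only one of the two criteria met; inactive = mean below limit and not every replicate reaching it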
Target sequence (P55789 whole entry, looked up): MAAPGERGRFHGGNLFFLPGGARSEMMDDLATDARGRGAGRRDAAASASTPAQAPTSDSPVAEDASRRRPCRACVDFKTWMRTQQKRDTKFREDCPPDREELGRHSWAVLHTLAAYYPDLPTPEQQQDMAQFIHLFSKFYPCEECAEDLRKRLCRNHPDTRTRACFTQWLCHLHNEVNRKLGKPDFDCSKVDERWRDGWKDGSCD
PfM18AAP inh-1: PfM18AAP inhibitors, malaria aminopeptidase, primary screen, biochemical, QFRET, recombinant enzyme. H-Glu-NHMec fluorogenic cleavage. hit rate 1.2% among 290,000. AID 1822, 2009. M18 aspartyl aminopeptidase (Plasmodium falciparum 3D7). inhibition, % at 7.35 µM;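 active = inhibition above the campaign mean inhibition over all tested compounds plus 3 SD, cut at about 28% in these data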;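 note: 0% = plate median of test compound wells and 100% = 2 mM ZnCl2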
CaV13 FRET inh: Primary screen for inhibitors of IQ motif and Ca2+-dependent inactivation inhibitor domain binding in CACNA1D, Förster resonance energy transfer in living cells, …; HEK cells, CFP/YFP FRET ICDI-IQ, plate reader, 10 min; percent FRET-ratio fall versus neutral wells; inhibition, % at 12.3 µM; hit rate 0.098% among 340,000;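 active = mean replicate inhibition of at least 30% and at least 1% of replicates passing that level; inconclusive = only one of the two criteria is met; inactive = neither criterion is met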;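 note: 0% = median of the neutral control wells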
IDE act: human IDE activators in live cells, primary screen, fluorescence polarization, HEK cells, FAbeta-B substrate; Insulin-degrading enzyme (Homo sapiens), P14735; FAbeta-B cleavage; 0% vehicle, 100% cell-free pure enzyme wells; activation, % at 5.96 µM; hit rate 0.073% among 340,000;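 active = activation above the mean of all tested compounds plus 3 SD, set per screening campaign, cut at about 17% in these data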
PfM18AAP inh-2: PfM18AAP inhibitors, malaria aminopeptidase, confirmation, biochemical, QFRET, recombinant enzyme, triplicate; inhibition, % at 7.35 µM; shares compounds with PfM18AAP inh-1; hit rate 28% among 2,400; H-Glu-NHMec fluorogenic cleavage;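 active = mean inhibition over replicate wells above the hit cutoff set for the earlier primary screen, cut at about 29% in these data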;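 note: 0% = median of test compound wells and 100% = 2 mM ZnCl2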
CTSL1 counter: cathepsin L1 inhibitors, retest, confirmation, counter-screen for PFM18AAP inhibitor project, biochemical, QFRET, triplicate | shares compounds with PfM18AAP inh-1 | purified cathepsin L1, Z-Leu-Arg-MCA fluorescence | inhibition, % at 5.96 µM | 2,400 tested, under 10 active | AID 2178, 2009;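 active = average inhibition across replicates above the hit cutoff set in the earlier primary screen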;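 note: 0% = median of test compound wells and 100% = Z-Phe-Ala-diazomethylketone 1 µM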
Starred values were filed as active, the others as inactive. A selection: hits, their analogues and other compounds. The true share with any hit is near 4.1%.

How did Cc1nnc(N/N=C/c2cc(C)n(-c3ccc(F)cc3)c2C)n1N do in these assays?
PolyA inh: -1.4; IDE inh: 2.1; ALR inh: -169.9; PfM18AAP inh-1: 53.3*; CaV13 FRET inh: -4.9; IDE act: 0.5; PfM18AAP inh-2: 22.9; CTSL1 counter: -6.2

How did COP1(=O)C=C[C@H](N(Cc2ccccc2)S(=O)(=O)c2ccccc2[N+](=O)[O-])[C@@H](C)O1 (stereo partly drawn) do in these assays?
PolyA inh: 0.7; IDE inh: -3.4; ALR inh: -1.9; CaV13 FRET inh: -11.4; IDE act: 1.3

How did S=C(NNC(=S)Nc1ccccc1)Nc1ccccc1 do in these assays?
PolyA inh: -10.4; IDE inh: 4.5; ALR inh: 2.3; PfM18AAP inh-1: 50.1*; CaV13 FRET inh: -18.2; IDE act: 2.0; PfM18AAP inh-2: 0.8; CTSL1 counter: -1.1

What do the screens show for `O=[N+]([O-])c1ccc(N/N=C/c2ccc[nH]2)cc1`?
IDE inh: 4.1; ALR inh: 71.5; PfM18AAP inh-1: 34.7*; CaV13 FRET inh: -6.2; IDE act: 2.5; PfM18AAP inh-2: -31.4; CTSL1 counter: 3.6

What do the screens show for `CCOC(=O)N1CCN(C(=O)CCCn2nnnc2CN2CCC(C)CC2)CC1`?
PolyA inh: 29.8; IDE inh: 0.2; ALR inh: -21.9; PfM18AAP inh-1: -2.8; CaV13 FRET inh: -2.3; IDE act: 1.7

What do the screens show for `Cc1ccccc1CSCC(=O)NC1CCCC1`?
PolyA inh: -3.9; IDE inh: -7.6; PfM18AAP inh-1: 1.9; IDE act: 0.3

What do the screens show for `O=C1NC(=O)C2(CCCCC2)N1`?
CaV13 FRET inh: -6.3; IDE act: 2.7

How did N#Cc1c(-c2ccc(Cl)cc2)cc(-c2cccs2)nc1SCC(=O)O do in these assays?
PolyA inh: 22.0; IDE inh: -2.6; PfM18AAP inh-1: 36.4*; CaV13 FRET inh: -3.2; IDE act: 0.3; PfM18AAP inh-2: -2.2; CTSL1 counter: -1.7

Results for Cc1cc(OCC#N)nc(N)n1 ?
PolyA inh: 6.7; IDE inh: 1.0; ALR inh: 0.5; PfM18AAP inh-1: -4.3; CaV13 FRET inh: -4.5; IDE act: 4.3

Results for Cc1ccc(-c2nc(CS(=O)CC(=O)NCc3ccc(Cl)cc3)c(C)o2)cc1 (stereo not drawn) ?
PolyA inh: 6.6; IDE inh: 1.7; ALR inh: 54.2; PfM18AAP inh-1: 6.5; CaV13 FRET inh: -5.7; IDE act: 0.8

Results for O=C(NCc1cccnc1)NC1(C(F)(F)F)Oc2ccccc2O1 ?
PolyA inh: -14.9; IDE inh: -1.6; PfM18AAP inh-1: 55.3*; CaV13 FRET inh: -8.1; IDE act: 1.9; PfM18AAP inh-2: -2.4; CTSL1 counter: 4.2

What do the screens show for `CCc1ccc(N2CSC3=C(C#N)C(c4cccs4)CC(=O)N3C2)cc1` (stereo not drawn)?
PolyA inh: -8.8; IDE inh: -0.1; ALR inh: 5.0; PfM18AAP inh-1: 44.4*; IDE act: -10.8; PfM18AAP inh-2: -5.5; CTSL1 counter: 1.0

What do the screens show for `COc1ccc(/C=N/Nc2ncc(Br)cn2)c(OC)c1`?
PolyA inh: -0.9; IDE inh: 3.9; ALR inh: -6.7; PfM18AAP inh-1: 37.9*; CaV13 FRET inh: -2.6; IDE act: -4.3; PfM18AAP inh-2: -47.0; CTSL1 counter: -3.4
